Experimental data published in the supplement of paper PMC12282887.
± gives the standard deviation of the averaged measurements.

Experiments:
Assay in all cases: promoter activity interaction Z-score (Lux/OD deviation from empty-vector control); higher = stronger promoter induction by the compound
[1] = tested on: E. coli BW25113 ompFp lux reporter
How it was run: (§1)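 E. coli BW25113 luxCDABE reporter strains grew at 37°C in 40 µl LB Lennox in 384-well plates, with OD600 and luminescence read every 30 min for 12 h. After integration over 0–8 h for wild type or 1–9 h for deletion strains, wells under 10% of the median growth value were removed. Each score is the Z-transformed residual of growth-normalised luminescence fitted against a control.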

[2] = tested on: E. coli BW25113 robp lux reporter
How it was run: as §1

[3] = tested on: E. coli BW25113 soxSp lux reporter
How it was run: as §1

[4] = tested on: E. coli BW25113 tolCp lux reporter
How it was run: as §1

[5] = tested on: E. coli BW25113 acrABp lux reporter
How it was run: as §1

[6] = tested on: E. coli BW25113 marRABp lux reporter
How it was run: as §1

[7] = tested on: E. coli BW25113 micFp lux reporter
How it was run: as §1

[8] = 3.6 µg/ml, genetic background: ΔmarA
[9] = 3.6 µg/ml, genetic background: Δrob
[10] = 3.6 µg/ml, genetic background: ΔsoxS
[11] = 0.45 µg/ml, genetic background: wild type
[12] = 0.45 µg/ml, genetic background: ΔmarA
[13] = 0.45 µg/ml, genetic background: Δrob
[14] = 0.45 µg/ml, genetic background: ΔsoxS
[15] = 0.89 µg/ml, genetic background: wild type
[16] = 0.89 µg/ml, genetic background: ΔmarA
[17] = 0.89 µg/ml, genetic background: Δrob
[18] = 0.89 µg/ml, genetic background: ΔsoxS
[19] = 1.8 µg/ml, genetic background: wild type
[20] = 1.8 µg/ml, genetic background: ΔmarA
[21] = 1.8 µg/ml, genetic background: Δrob
[22] = 1.8 µg/ml, genetic background: ΔsoxS
[23] = 3.6 µg/ml, genetic background: wild type
[24] = 0.0081 µg/ml, genetic background: wild type
[25] = 0.0081 µg/ml, genetic background: ΔmarA
[26] = 0.0081 µg/ml, genetic background: Δrob
[27] = 0.0081 µg/ml, genetic background: ΔsoxS
[28] = 0.016 µg/ml, genetic background: wild type
[29] = 0.016 µg/ml, genetic background: ΔmarA
[30] = 0.016 µg/ml, genetic background: Δrob
[31] = 0.016 µg/ml, genetic background: ΔsoxS
[32] = 0.033 µg/ml, genetic background: wild type
[33] = 0.033 µg/ml, genetic background: ΔmarA
[34] = 0.033 µg/ml, genetic background: Δrob
[35] = 0.033 µg/ml, genetic background: ΔsoxS

## O=C1CN(/N=C/c2ccc([N+](=O)[O-])o2)C(=O)N1 [Nitrofurantoin]
[1]; [8]
  promoter activity interaction Z-score: 1.3 ± 0.68
[1]; [9]
  promoter activity interaction Z-score: 3.89
[1]; [10]
  promoter activity interaction Z-score: -0.534
[2]; [11]
  promoter activity interaction Z-score: 0.114 ± 0.034
[2]; [12]
  promoter activity interaction Z-score: 0.455 ± 0.074
[2]; [13]
  promoter activity interaction Z-score: 0.575 ± 0.24
[2]; [14]
  promoter activity interaction Z-score: 0.737 ± 0.98
[2]; [15]
  promoter activity interaction Z-score: 0.053 ± 0.093
[2]; [16]
  promoter activity interaction Z-score: 1.12 ± 0.13
[2]; [17]
  promoter activity interaction Z-score: -0.308 ± 0.14
[2]; [18]
  promoter activity interaction Z-score: 0.326 ± 0.87
[2]; [19]
  promoter activity interaction Z-score: -0.109 ± 0.28
[2]; [20]
  promoter activity interaction Z-score: -0.423 ± 0.23
[2]; [21]
  promoter activity interaction Z-score: -0.197 ± 0.6
[2]; [22]
  promoter activity interaction Z-score: 0.0845 ± 0.42
[2]; [23]
  promoter activity interaction Z-score: -0.125 ± 0.22
[2]; [8]
  promoter activity interaction Z-score: -0.424 ± 0.58
[2]; [10]
  promoter activity interaction Z-score: 0.453 ± 1.5
[3]; [11]
  promoter activity interaction Z-score: 0.0106 ± 0.12
[3]; [12]
  promoter activity interaction Z-score: -0.137 ± 0.086
[3]; [13]
  promoter activity interaction Z-score: -0.0668 ± 0.14
[3]; [14]
  promoter activity interaction Z-score: 0.0402 ± 0.15
[3]; [15]
  promoter activity interaction Z-score: 0.102 ± 0.0085
[3]; [16]
  promoter activity interaction Z-score: 0.0915 ± 0.093
[3]; [17]
  promoter activity interaction Z-score: 0.0454 ± 0.22
[3]; [18]
  promoter activity interaction Z-score: 0.0812 ± 0.0067
[3]; [19]
  promoter activity interaction Z-score: 0.0189 ± 0.12
[3]; [20]
  promoter activity interaction Z-score: -0.113 ± 0.12
[3]; [21]
  promoter activity interaction Z-score: -0.00251 ± 0.13
[3]; [22]
  promoter activity interaction Z-score: 0.294 ± 0.093
[3]; [23]
  promoter activity interaction Z-score: 0.367 ± 0.26
[3]; [8]
  promoter activity interaction Z-score: 0.0789 ± 0.17
[3]; [9]
  promoter activity interaction Z-score: -0.00598 ± 0.3
[3]; [10]
  promoter activity interaction Z-score: 0.987 ± 0.11
[4]; [11]
  promoter activity interaction Z-score: -0.752 ± 0.08
[4]; [12]
  promoter activity interaction Z-score: -0.242 ± 1.3
[4]; [13]
  promoter activity interaction Z-score: -0.5 ± 0.78
[4]; [14]
  promoter activity interaction Z-score: -0.5485 ± 0.0052
[4]; [15]
  promoter activity interaction Z-score: 0.445 ± 0.35
[4]; [16]
  promoter activity interaction Z-score: 0.287 ± 1.1
[4]; [17]
  promoter activity interaction Z-score: -0.164 ± 0.15
[4]; [18]
  promoter activity interaction Z-score: -0.317 ± 0.33
[4]; [19]
  promoter activity interaction Z-score: -0.711 ± 0.13
[4]; [20]
  promoter activity interaction Z-score: -0.75 ± 0.79
[4]; [21]
  promoter activity interaction Z-score: 0.238 ± 0.13
[4]; [22]
  promoter activity interaction Z-score: 0.385 ± 1.6
[4]; [23]
  promoter activity interaction Z-score: 1.24 ± 0.17
[4]; [8]
  promoter activity interaction Z-score: -1.22 ± 0.056
[4]; [9]
  promoter activity interaction Z-score: 0.356 ± 0.69
[4]; [10]
  promoter activity interaction Z-score: 0.0431 ± 0.49

## CC1(C)S[C@@H]2[C@H](/N=C/N3CCCCCC3)C(=O)N2[C@H]1C(=O)O [Mecillinam]
[5]; [24]
  promoter activity interaction Z-score: 0.0459 ± 0.4
[5]; [25]
  promoter activity interaction Z-score: 1.25 ± 1.5
[5]; [26]
  promoter activity interaction Z-score: -0.273 ± 0.055
[5]; [27]
  promoter activity interaction Z-score: -0.522 ± 0.019
[5]; [28]
  promoter activity interaction Z-score: -0.377 ± 0.16
[5]; [29]
  promoter activity interaction Z-score: 0.612 ± 0.15
[5]; [30]
  promoter activity interaction Z-score: -0.267 ± 0.022
[5]; [31]
  promoter activity interaction Z-score: -0.431 ± 0.57
[5]; [32]
  promoter activity interaction Z-score: 0.0507 ± 0.0088
[5]; [33]
  promoter activity interaction Z-score: -0.755
[5]; [34]
  promoter activity interaction Z-score: 0.113 ± 0.12
[5]; [35]
  promoter activity interaction Z-score: -0.499 ± 0.14
[6]; [24]
  promoter activity interaction Z-score: 0.0167 ± 0.096
[6]; [25]
  promoter activity interaction Z-score: -0.0228 ± 0.035
[6]; [26]
  promoter activity interaction Z-score: 0.0796 ± 0.13
[6]; [27]
  promoter activity interaction Z-score: -0.119 ± 0.16
[6]; [28]
  promoter activity interaction Z-score: -0.158 ± 0.16
[6]; [29]
  promoter activity interaction Z-score: -0.0902 ± 0.12
[6]; [30]
  promoter activity interaction Z-score: 0.334 ± 0.2
[6]; [31]
  promoter activity interaction Z-score: -0.0159 ± 0.17
[6]; [32]
  promoter activity interaction Z-score: 0.203 ± 0.034
[6]; [33]
  promoter activity interaction Z-score: 0.119
[6]; [34]
  promoter activity interaction Z-score: 1.33
[6]; [35]
  promoter activity interaction Z-score: 0.151 ± 0.51
[7]; [24]
  promoter activity interaction Z-score: 0.276 ± 0.25
[7]; [25]
  promoter activity interaction Z-score: 0.207 ± 0.062
[7]; [26]
  promoter activity interaction Z-score: 0.351 ± 0.025
[7]; [27]
  promoter activity interaction Z-score: -0.288 ± 0.15
[7]; [28]
  promoter activity interaction Z-score: 0.194 ± 0.12
[7]; [29]
  promoter activity interaction Z-score: 0.155 ± 0.054
[7]; [30]
  promoter activity interaction Z-score: 0.474 ± 0.16
[7]; [31]
  promoter activity interaction Z-score: 0.251 ± 0.044
[7]; [32]
  promoter activity interaction Z-score: 0.824 ± 0.39
[7]; [33]
  promoter activity interaction Z-score: -0.211 ± 0.025
[7]; [34]
  promoter activity interaction Z-score: -0.0142 ± 0.33
[7]; [35]
  promoter activity interaction Z-score: 0.562 ± 0.17
[1]; [24]
  promoter activity interaction Z-score: 0.00268 ± 0.17
[1]; [25]
  promoter activity interaction Z-score: -0.0176 ± 0.4
[1]; [26]
  promoter activity interaction Z-score: -0.211 ± 0.62
[1]; [27]
  promoter activity interaction Z-score: -0.38 ± 0.044
[1]; [28]
  promoter activity interaction Z-score: -1.12 ± 0.37
[1]; [29]
  promoter activity interaction Z-score: -0.241 ± 0.0076
[1]; [30]
  promoter activity interaction Z-score: -0.807 ± 1.2
[1]; [31]
  promoter activity interaction Z-score: -0.124 ± 0.41
[1]; [32]
  promoter activity interaction Z-score: -1.28 ± 0.79
[1]; [33]
  promoter activity interaction Z-score: -0.894 ± 1.1
[1]; [34]
  promoter activity interaction Z-score: -1.44
[1]; [35]
  promoter activity interaction Z-score: 0.0879 ± 0.27
[2]; [24]
  promoter activity interaction Z-score: 0.327 ± 0.16
[2]; [25]
  promoter activity interaction Z-score: 1.43 ± 0.17
[2]; [26]
  promoter activity interaction Z-score: -0.0357 ± 0.087
[2]; [27]
  promoter activity interaction Z-score: 0.198 ± 0.16
[2]; [28]
  promoter activity interaction Z-score: -0.956 ± 0.2
[2]; [29]
  promoter activity interaction Z-score: 0.379 ± 0.24
[2]; [30]
  promoter activity interaction Z-score: -1.19 ± 0.41
[2]; [31]
  promoter activity interaction Z-score: 0.457 ± 1.5
[2]; [32]
  promoter activity interaction Z-score: -1.37 ± 0.12
[2]; [33]
  promoter activity interaction Z-score: -0.827 ± 0.15
[2]; [34]
  promoter activity interaction Z-score: -1.65
[2]; [35]
  promoter activity interaction Z-score: -1.03 ± 0.28
[3]; [24]
  promoter activity interaction Z-score: 0.14 ± 0.081
[3]; [25]
  promoter activity interaction Z-score: 0.149 ± 0.16
[3]; [26]
  promoter activity interaction Z-score: 0.13 ± 0.12
[3]; [27]
  promoter activity interaction Z-score: 0.171 ± 0.015
[3]; [28]
  promoter activity interaction Z-score: 0.0658 ± 0.21
[3]; [29]
  promoter activity interaction Z-score: 0.371 ± 0.073
[3]; [30]
  promoter activity interaction Z-score: 0.0922 ± 0.097
[3]; [31]
  promoter activity interaction Z-score: 0.495 ± 0.048
[3]; [32]
  promoter activity interaction Z-score: 0.18 ± 0.061
[3]; [33]
  promoter activity interaction Z-score: 0.154 ± 0.13
[3]; [34]
  promoter activity interaction Z-score: -0.163 ± 0.38
[3]; [35]
  promoter activity interaction Z-score: 0.865 ± 0.22
[4]; [24]
  promoter activity interaction Z-score: 0.00505 ± 0.64
[4]; [25]
  promoter activity interaction Z-score: -0.0513 ± 0.34
[4]; [26]
  promoter activity interaction Z-score: -0.155 ± 0.23
[4]; [27]
  promoter activity interaction Z-score: -0.674 ± 0.22
[4]; [28]
  promoter activity interaction Z-score: -0.967 ± 0.5
[4]; [29]
  promoter activity interaction Z-score: -0.771 ± 0.8
[4]; [30]
  promoter activity interaction Z-score: -1 ± 0.24
[4]; [31]
  promoter activity interaction Z-score: -0.0514 ± 0.98
[4]; [32]
  promoter activity interaction Z-score: -0.779 ± 2.4
[4]; [33]
  promoter activity interaction Z-score: -0.938
[4]; [34]
  promoter activity interaction Z-score: 0.0896 ± 2.1
[4]; [35]
  promoter activity interaction Z-score: 1.16 ± 0.64
